# Bioassay records from PubChem BioAssay.
# In the library only some 2% were active in any assay of this set; here they are far more common.
# Rango release inh: inhibition of RanGTP-driven Rango-importin beta dissociation; Biochemical FRET Rango-importin beta, RanGTP-induced dissociation; Potency, µM (highest dose often 46.1 µM), inactives show top-dose activity change, negative = inhibition; 340,000 compounds, 0.071% hits; calls by dose curve; note: % of control where 0% means no effect; nearly all actives have a fitted effect of over 45% in size
#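 Compounds preincubate 5 min with complex of recombinant Rango and importin beta in PBS with 1 mM DTT. Ran (0.6 uM) loaded with 2 mM GTP plus 0.2 uM RCC1 starts dissociation; FRET is recorded 45 min later.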
# S-ASM inh: inhibitors of human secretory acid sphingomyelinase; P17405; placental ASM, HMU-PC fluorogenic substrate, 60 min; Potency, µM (series often up to 57.5 µM), for the others: at the highest dose activity change, negative = inhibition, usual class: inhibitors; 340,000 compounds, 0.006% hits; AID 504937
#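 HMU-PC0 cleavage (9 uM final) by human placental ASM, 60 min at 37 °C following 10 min compound exposure at RT; stopped at pH 10, fluorescence Ex 386/Em 447 nm.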
# TDP-43 yeast inh: inhibitors of TDP-43 toxicity in yeast. TDP-43 expressing yeast growth rescue, BacTiter-Glo, 24 h. Potency, µM (series often up to 46.1 µM), inactives show at the top dose growth rescue (activation), actives largely listed as activators. 410,000 compounds, 1.8% hits; note: % of control where 0% means no effect; nearly all actives have a fitted effect of over 50% in size
#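 Yeast cells expressing TDP-43 under galactose induction are exposed to compounds for 24 hr at 30 deg C. BacTiter-Glo luminescence measures growth, so protective compounds score as activators.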
# Abeta rescue: compounds reversing amyloid beta toxicity in yeast; yeast expressing A-beta42, growth rescue, OD600, 48 h; response scale: 0% DMSO, 100% iron-clioquinol control; Potency, µM (series often up to 46.1 µM), actives largely listed as activators; 410,000 compounds, 0.063% hits; AID 1347071; note: nearly all actives have a fitted effect of over 55% in size
#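 Yeast A-beta toxicity model in growth medium with pinned compounds, 48 h at 30 C; growth read as absorbance at 600 nm. Normalized to FeCl3/clioquinol equimolar mix (positive) and DMSO (negative).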
# aSyn yeast inh: rescues yeast growth from alpha-synuclein toxicity; Yeast expressing alpha-synuclein, growth rescue, BacTiter-Glo, 24 h; Potency, µM (series often up to 46.1 µM), without a hit: at the highest dose growth rescue (activation), actives largely listed as activators; 370,000 compounds, 0.14% hits; note: % of control where 0% means no effect; nearly all actives have a fitted effect of over 65% in size
#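 Rescue of yeast growth: cells expressing toxic alpha-synuclein, induced in galactose at OD600 0.02, incubated with compound 24 h at 30 C. ATP luminescence quantified growth; inhibitors of toxicity appear as activators.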
# Rango complex inh: prevents formation of the Rango-importin beta complex | Potency, µM (highest dose often 92.2 µM), for inactives: top-dose inhibition of complex formation | AID 540263 | 340,000 compounds, 0.031% hits | Rango CFP/YFP FRET sensor + importin beta, 45 min | Q14974; calls by dose curve;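 note: 0% = DMSO wells and 100% = buffer wells lacking importin beta; nearly all actives have a fitted effect of over 15% in size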
# Target sequence (Q14974 whole entry, looked up): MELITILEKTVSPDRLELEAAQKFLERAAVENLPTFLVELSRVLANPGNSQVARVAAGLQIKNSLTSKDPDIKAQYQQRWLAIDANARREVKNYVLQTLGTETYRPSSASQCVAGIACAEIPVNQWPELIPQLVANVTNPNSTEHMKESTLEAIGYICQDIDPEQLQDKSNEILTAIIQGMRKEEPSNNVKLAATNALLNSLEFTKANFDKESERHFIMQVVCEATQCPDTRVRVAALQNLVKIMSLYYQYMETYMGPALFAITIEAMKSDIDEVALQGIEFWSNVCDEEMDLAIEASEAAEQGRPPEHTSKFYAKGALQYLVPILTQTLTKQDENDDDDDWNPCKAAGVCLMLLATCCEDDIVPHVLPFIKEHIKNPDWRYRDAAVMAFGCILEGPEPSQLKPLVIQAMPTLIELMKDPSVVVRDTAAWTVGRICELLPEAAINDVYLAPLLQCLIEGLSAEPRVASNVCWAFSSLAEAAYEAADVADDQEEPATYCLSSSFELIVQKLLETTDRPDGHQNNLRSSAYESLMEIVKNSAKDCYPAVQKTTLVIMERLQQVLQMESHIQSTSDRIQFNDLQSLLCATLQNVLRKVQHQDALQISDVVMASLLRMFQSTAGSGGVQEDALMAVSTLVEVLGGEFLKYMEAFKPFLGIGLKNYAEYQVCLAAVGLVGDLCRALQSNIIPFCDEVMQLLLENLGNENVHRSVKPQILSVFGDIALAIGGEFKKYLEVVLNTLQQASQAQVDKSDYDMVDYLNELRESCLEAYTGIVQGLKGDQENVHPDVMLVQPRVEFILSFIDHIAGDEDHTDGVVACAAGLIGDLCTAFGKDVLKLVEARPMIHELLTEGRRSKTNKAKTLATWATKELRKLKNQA
#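 Inhibition scored from the CFP 486 nm/YFP 530 nm FRET ratio 45 min after adding 0.125 microM importin beta to 50 nM Rango biosensor preincubated 5 min with compound (room temperature, PBS with DTT, Tween-20, BSA). No-importin wells as positive control.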
# An asterisk follows results filed as active; i = inactive; ? = inconclusive; nt = not tested or not shown; [ ] = another dose, or the depositor's remark. Unless noted, calls come from the whole dose curve; as a rule, active = well fitted curve in the direction sought with a large enough effect; inconclusive = small, poorly fitted or top-dose-only effect, or another doubt; inactive = no such curve, though single readings can be large; an effect the other way counts as inactive or inconclusive. Potency is the fitted concentration of half-maximal effect.
SMILES,Rango release inh,S-ASM inh,TDP-43 yeast inh,Abeta rescue,aSyn yeast inh,Rango complex inh
CN(C)c1nc(OCCNC(=O)COc2ccc(Cl)cc2Cl)nc(N(C)C)n1,-2%,-1%,14µM*,i,0%,-2%
Cc1ccc(-c2ccc(C(=O)O)c(C)n2)cc1,?,1%,?,i,0%,0%
Cc1cccc(NS(=O)(=O)c2c(C)nc3scc(C)n3c2=O)c1,1%,-2%,16µM*,i,?,1%
Cc1ccccc1C(=O)Oc1ccc2ccc(O)cc2c1,0%,-4%,18µM*,i,-9%,1%
Cc1n[nH]c2ccccc2c1=O,0%,-4%,0%,i,5%,2%
CN(C)NC(=S)Nc1cccc(C(F)(F)F)c1,-7%,2%,28%,?,-1%,0%
CCCCOc1cccc(C(=O)Nc2cc3nn(-c4ccc(F)cc4)nc3cc2C)c1,nt,nt,20%,i,nt,nt
Cc1cc(Nc2cccc(Cl)c2)nc2ccc(NC(=O)Cc3cccc(C(F)(F)F)c3)cc12,nt,nt,16µM*,i,nt,nt
COc1ccc(S(=O)(=O)Nc2noc3ccccc23)cc1,6%,5%,11µM*,i,-4%,-3%
Cc1cccc(Nc2ncnc3onc(-c4cccc(Cl)c4)c23)c1,-18%,-24%,19%,i,-2%,6%
O=C1c2ccccc2C(=O)N1c1nc(-c2ccc(F)cc2)cs1,nt,nt,nt,nt,0%,nt
COc1ccccc1NC(=O)C(=O)NCC(c1ccc2c(c1)OCO2)N1CCOCC1 (stereo not given),nt,nt,18%,i,nt,nt
Cc1cccc(COc2ccc(-c3cc(C(F)(F)F)n4nc(C)cc4n3)cc2)c1,nt,nt,10%,i,nt,nt
COc1cccc(C(=O)Oc2ccc3ccc(O)cc3c2)c1,-8%,-10%,20µM*,i,-1%,-1%
COCc1cc(C)nc(SCC(=O)Oc2ccc(Cl)cc2)c1C#N,9.2µM*,232%,25%,i,-6%,?
Cc1ccc(C(=O)O/N=C(\N)c2ccccn2)cc1C,3%,1%,10µM*,i,-17%,4%
Cc1ccc(-c2csc(N3C(=N)SCC3=O)n2)cc1,0%,1%,-15%,i,-6%,-4%
CC(C)(O)c1[nH]c2cc(C(F)(F)F)ccc2c1C(C)(C)O,-10%,1%,35µM*,?,13%,0%
CC1=C(C(N)=O)C(c2cccc(C)c2)n2nc(-c3ccc(Cl)cc3)nc2N1 (stereo not given),nt,nt,17%,i,nt,nt
Cc1cccc(-c2nc3c4ccccc4n(CC(=O)Nc4cccc(F)c4)c(=O)n3n2)c1,nt,nt,?,i,nt,nt
O=[N+]([O-])c1ccc(/C=N/Nc2nc(N3CCCCC3)nc(N3CCCCC3)n2)cc1,-12%,3%,5%,i,-2%,3%
CC(=O)N(C(C)=O)N1C(=O)C2C3c4ccccc4C(c4ccccc43)C2C1=O (stereo not given),-12%,3%,22µM*,i,-21%,1%
CN(C)c1ccc(/C=C/c2ccnc3ccccc23)cc1O,nt,nt,nt,nt,-10%,nt
Cc1ccc(-n2ncc(C(=O)NCc3cccs3)c2C2CCN(C(=O)OC(C)(C)C)CC2)cc1C,nt,nt,-11%,i,nt,nt
COc1ccc(/C=C/c2nc(C#N)c(N3CCCCCC3)o2)cc1OC,nt,nt,18µM*,i,nt,nt
SMILES,Rango release inh,S-ASM inh,TDP-43 yeast inh,Abeta rescue,aSyn yeast inh,Rango complex inh
CCN1CCc2nc3sc(C(=O)Nc4cccc(Cl)c4C)c(N)c3cc2C1,nt,nt,22%,i,nt,nt
O=C(NCCc1ccc(Cl)cc1)c1ccc(CSCc2cccc(Cl)c2)o1,nt,nt,20µM*,i,nt,nt
CCCn1nc(NS(C)(=O)=O)c2cc3cccc(C)c3nc21,-19%,-6%,35µM*,i,16%,?
CO/S(=N\S(=O)(=O)c1ccc(Cl)cc1)c1ccc([N+](=O)[O-])cc1 (stereo not given),nt,nt,nt,nt,-27%,nt
Cc1ccc2nc(-c3ccco3)c(CC(C)(C)C)n2c1,nt,nt,11µM*,i,37%,nt
Fc1ccc(/C=C/c2nccc3ccccc23)cc1,nt,nt,nt,nt,-40%,nt
